The results in this text go back to publication PMC7862700, “An all-to-all approach to the identification of sequence-specific readers for epigenetic DNA modifications on cytosine”.

Holding throughout (experiment): DAPPL (digital affinity profiling via proximity ligation, sequencing); 10 mM Tris-HCl pH 7.5, 50 mM NaCl, 1 mM DTT, 4% glycerol, room temperature, 30 min; GST-TFs on glutathione beads, 16-mer random dsDNA library, 0.1% formaldehyde crosslink after washing; high values mean tight binding
In assay [1] the target is T1, FEV (Homo sapiens, UniProt Q99581 1-238).
T1 sequence: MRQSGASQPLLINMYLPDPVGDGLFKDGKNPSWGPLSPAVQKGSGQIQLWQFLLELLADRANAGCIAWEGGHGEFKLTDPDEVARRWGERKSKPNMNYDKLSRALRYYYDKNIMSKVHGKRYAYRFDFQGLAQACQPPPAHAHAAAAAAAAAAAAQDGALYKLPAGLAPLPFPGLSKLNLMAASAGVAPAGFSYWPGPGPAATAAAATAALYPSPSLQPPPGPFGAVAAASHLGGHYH
As to conditions: protein: recombinant; tags: N-terminal GST; dsDNA, one strand shown. The essentials: (§1)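 After expression in yeast as GST fusions, human transcription factors were bound to glutathione beads, DNA-barcoded and mixed with a tag-only sample. The pools were incubated with 200 nmole of a 16-mer random double-stranded DNA library in Tris/NaCl/DTT/glycerol buffer (30 min, room temperature), washed and crosslinked with 0.1% formaldehyde. Proximity ligation with BsaI/T4 ligase ran for 1 h at 37 °C, before PCR amplification and sequencing on an Illumina NextSeq500. Binding signal is a hexamer's read frequency for a factor divided by its frequency for the tag-only sample.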

In assay [2] the target is ETV5 (Homo sapiens, UniProt P41161 1-510). As to conditions: protein: recombinant; tags: N-terminal GST; dsDNA, one strand shown. The essentials:
as §1

In assay [3] the target is HSF1 (Homo sapiens, UniProt Q00613 1-529). As to conditions: protein: recombinant; tags: N-terminal GST; chain copies: 3; dsDNA, one strand shown. Put shortly: as §1
HSF1, sequence (Q00613 whole entry): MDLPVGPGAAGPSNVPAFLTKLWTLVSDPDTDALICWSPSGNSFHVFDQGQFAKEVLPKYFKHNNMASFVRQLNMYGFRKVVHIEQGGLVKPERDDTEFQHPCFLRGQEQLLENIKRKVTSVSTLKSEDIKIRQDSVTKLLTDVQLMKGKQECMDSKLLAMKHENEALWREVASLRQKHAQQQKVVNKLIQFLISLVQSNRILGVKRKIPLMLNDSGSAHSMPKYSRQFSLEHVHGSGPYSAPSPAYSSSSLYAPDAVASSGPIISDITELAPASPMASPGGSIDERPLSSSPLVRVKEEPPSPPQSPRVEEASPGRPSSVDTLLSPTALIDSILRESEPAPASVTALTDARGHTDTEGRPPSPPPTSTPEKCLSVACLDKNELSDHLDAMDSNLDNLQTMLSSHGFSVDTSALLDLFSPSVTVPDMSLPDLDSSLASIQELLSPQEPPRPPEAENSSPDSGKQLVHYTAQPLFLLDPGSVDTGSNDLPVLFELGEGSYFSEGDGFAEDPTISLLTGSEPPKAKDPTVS
For assay [4], the target named is T2, SPIC (Homo sapiens, UniProt Q8N5J4 1-248).
T2 sequence: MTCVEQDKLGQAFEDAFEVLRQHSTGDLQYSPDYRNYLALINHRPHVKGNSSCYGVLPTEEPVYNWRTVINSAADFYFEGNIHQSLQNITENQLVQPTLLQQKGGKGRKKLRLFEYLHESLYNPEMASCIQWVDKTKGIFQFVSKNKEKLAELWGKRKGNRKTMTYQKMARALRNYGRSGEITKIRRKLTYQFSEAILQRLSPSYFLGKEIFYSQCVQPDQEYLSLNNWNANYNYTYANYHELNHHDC
The settings on record: protein: recombinant; tags: N-terminal GST; dsDNA, one strand shown. The essentials:
as §1

The target in assay [5] is ELF4 (Homo sapiens, UniProt Q99607 1-663). The settings on record: protein: recombinant; tags: N-terminal GST; dsDNA, one strand shown. Put shortly: as §1
ELF4, sequence (Q99607 whole entry): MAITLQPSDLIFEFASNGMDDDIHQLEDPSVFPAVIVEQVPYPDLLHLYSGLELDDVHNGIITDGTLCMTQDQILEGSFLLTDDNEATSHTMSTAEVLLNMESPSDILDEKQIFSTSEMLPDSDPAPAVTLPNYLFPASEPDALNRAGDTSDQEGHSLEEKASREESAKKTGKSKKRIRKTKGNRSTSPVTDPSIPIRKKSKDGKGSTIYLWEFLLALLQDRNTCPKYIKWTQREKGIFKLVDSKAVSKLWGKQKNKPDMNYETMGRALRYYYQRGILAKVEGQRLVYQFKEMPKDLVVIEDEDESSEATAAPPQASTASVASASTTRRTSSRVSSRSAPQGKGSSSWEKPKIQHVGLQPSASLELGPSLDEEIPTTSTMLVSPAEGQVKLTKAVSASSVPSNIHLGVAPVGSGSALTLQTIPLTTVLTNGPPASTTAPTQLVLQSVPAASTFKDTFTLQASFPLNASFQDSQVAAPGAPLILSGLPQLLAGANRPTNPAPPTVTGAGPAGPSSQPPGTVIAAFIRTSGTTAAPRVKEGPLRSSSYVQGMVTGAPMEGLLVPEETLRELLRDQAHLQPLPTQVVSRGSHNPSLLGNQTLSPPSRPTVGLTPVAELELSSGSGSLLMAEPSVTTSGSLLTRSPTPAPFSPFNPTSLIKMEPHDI
Assay [6] deals with T3, ELK4 (Homo sapiens, UniProt P28324-2 1-405).
T3 sequence: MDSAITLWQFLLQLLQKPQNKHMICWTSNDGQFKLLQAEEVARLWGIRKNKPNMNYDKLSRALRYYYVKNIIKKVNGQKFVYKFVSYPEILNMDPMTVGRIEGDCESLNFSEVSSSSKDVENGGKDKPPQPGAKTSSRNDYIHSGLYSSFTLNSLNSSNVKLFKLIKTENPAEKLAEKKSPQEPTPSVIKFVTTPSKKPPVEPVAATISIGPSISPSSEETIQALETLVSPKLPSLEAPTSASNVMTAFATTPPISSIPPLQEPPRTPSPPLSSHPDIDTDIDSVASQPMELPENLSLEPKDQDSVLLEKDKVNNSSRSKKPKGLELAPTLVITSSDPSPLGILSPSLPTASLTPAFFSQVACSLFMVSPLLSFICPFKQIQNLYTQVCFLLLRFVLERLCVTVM
As to conditions: protein: recombinant; tags: N-terminal GST; dsDNA, one strand shown. The essentials: as §1

Assay [7] has as its target T4, ETV2 (Homo sapiens, UniProt O00321 1-342).
T4 sequence: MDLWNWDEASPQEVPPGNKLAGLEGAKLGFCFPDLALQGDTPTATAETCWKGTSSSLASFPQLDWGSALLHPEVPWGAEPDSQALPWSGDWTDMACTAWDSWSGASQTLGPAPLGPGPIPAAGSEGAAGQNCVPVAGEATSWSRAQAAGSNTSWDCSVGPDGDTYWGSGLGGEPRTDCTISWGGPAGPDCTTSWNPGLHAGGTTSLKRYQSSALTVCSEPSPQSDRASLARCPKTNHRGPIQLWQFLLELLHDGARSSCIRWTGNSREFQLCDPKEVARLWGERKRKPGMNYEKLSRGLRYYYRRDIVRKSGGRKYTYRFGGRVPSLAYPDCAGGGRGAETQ
The settings on record: protein: recombinant; tags: N-terminal GST; dsDNA, one strand shown. The essentials:
as §1

The target of assay [8] is T5, ELF3 (Homo sapiens, UniProt P78545 1-371).
T5 sequence: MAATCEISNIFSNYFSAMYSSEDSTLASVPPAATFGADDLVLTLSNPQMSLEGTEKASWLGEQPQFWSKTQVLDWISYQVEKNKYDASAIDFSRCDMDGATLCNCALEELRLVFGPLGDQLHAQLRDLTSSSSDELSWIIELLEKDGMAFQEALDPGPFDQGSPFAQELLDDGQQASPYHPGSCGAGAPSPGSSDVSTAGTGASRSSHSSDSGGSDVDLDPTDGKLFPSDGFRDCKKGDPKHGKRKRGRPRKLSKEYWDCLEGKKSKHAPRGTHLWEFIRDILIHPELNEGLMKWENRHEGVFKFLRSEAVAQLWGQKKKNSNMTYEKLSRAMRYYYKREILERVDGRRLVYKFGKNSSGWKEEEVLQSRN
The settings on record: protein: recombinant; tags: N-terminal GST; dsDNA, one strand shown. The essentials:
as §1

Assay [9] addresses CRX (Homo sapiens, UniProt O43186 1-299). The settings on record: protein: recombinant; tags: N-terminal GST; dsDNA, one strand shown. Put shortly: as §1
Assay [10] deals with ETV1 (Homo sapiens, UniProt P50549 1-477). As to conditions: protein: recombinant; tags: N-terminal GST; dsDNA, one strand shown. The essentials:
as §1

Assay [11] has as its target T6, ERF (Homo sapiens, UniProt P50548 1-548).
T6 sequence: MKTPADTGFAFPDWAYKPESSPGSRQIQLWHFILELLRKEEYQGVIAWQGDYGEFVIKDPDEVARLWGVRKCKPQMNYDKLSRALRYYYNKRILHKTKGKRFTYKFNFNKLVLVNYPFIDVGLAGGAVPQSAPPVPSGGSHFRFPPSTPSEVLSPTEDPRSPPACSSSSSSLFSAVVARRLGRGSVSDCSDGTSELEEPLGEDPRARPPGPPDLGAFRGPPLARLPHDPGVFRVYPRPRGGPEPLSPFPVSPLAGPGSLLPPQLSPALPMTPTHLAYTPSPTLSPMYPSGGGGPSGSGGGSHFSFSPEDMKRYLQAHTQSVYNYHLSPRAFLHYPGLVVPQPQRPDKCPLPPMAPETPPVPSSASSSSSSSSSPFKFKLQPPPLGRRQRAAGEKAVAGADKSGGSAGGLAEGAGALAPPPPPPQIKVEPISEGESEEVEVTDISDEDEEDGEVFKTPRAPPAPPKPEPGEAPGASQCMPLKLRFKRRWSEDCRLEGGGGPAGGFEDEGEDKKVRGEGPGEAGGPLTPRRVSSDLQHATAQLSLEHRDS
The settings on record: protein: recombinant; tags: N-terminal GST; dsDNA, one strand shown. Put shortly:
as §1

In assay [12] the target is T7, ETV3L (Homo sapiens, UniProt Q6ZN32 1-361).
T7 sequence: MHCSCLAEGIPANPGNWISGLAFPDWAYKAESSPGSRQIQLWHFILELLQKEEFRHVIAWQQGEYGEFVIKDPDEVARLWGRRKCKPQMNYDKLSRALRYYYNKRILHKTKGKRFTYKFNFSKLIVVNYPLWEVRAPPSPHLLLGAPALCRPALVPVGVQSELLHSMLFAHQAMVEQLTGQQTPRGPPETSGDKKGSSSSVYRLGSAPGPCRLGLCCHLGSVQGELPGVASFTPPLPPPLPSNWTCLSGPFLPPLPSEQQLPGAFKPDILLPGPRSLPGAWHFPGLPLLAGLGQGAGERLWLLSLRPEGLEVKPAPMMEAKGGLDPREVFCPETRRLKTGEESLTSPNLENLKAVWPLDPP
The settings on record: protein: recombinant; tags: N-terminal GST; dsDNA, one strand shown. The essentials: as §1

The target of assay [13] is T8, ETS2 (Homo sapiens, UniProt P15036 1-469).
T8 sequence: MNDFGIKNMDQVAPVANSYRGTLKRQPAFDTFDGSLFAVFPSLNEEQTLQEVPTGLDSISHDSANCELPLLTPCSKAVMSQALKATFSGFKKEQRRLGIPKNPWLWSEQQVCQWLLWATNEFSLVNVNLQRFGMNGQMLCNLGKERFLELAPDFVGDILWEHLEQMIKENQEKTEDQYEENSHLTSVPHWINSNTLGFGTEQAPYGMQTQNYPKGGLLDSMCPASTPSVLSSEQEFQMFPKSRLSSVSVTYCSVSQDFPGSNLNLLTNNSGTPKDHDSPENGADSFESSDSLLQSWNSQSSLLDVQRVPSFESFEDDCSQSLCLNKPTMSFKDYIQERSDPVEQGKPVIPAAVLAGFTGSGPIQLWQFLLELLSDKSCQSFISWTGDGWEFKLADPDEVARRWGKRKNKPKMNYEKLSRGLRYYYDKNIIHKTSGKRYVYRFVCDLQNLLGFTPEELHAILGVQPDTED
As to conditions: protein: recombinant; tags: N-terminal GST; dsDNA, one strand shown. Put shortly: as §1

In assay [14] the target is T9, SPDEF (Homo sapiens, UniProt O95238 1-335).
T9 sequence: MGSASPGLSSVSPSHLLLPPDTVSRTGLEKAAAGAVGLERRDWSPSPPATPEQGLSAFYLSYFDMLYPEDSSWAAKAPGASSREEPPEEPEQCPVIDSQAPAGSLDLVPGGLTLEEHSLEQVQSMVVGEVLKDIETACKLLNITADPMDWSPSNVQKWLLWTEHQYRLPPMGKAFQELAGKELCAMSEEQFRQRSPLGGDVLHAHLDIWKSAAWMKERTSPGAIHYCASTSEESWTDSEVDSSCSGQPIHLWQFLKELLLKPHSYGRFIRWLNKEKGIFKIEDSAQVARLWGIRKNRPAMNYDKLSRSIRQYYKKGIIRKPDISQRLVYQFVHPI
The settings on record: protein: recombinant; tags: N-terminal GST; dsDNA, one strand shown. The essentials: as §1

Assay [15] has as its target T10, ETV7 (Homo sapiens, UniProt Q9Y603 1-341).
T10 sequence: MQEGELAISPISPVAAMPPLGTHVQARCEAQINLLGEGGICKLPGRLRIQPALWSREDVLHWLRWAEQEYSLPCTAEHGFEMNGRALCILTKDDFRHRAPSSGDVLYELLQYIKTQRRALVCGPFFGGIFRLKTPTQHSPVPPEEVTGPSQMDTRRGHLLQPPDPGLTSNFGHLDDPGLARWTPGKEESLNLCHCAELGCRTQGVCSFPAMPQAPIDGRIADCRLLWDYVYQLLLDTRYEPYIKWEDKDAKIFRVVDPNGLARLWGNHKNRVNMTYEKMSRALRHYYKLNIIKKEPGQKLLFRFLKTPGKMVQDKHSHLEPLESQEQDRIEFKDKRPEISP
As to conditions: protein: recombinant; tags: N-terminal GST; dsDNA, one strand shown. Put shortly: as §1

The target of assay [16] is T11, ELF5 (Homo sapiens, UniProt Q9UKW6-2 1-255).
T11 sequence: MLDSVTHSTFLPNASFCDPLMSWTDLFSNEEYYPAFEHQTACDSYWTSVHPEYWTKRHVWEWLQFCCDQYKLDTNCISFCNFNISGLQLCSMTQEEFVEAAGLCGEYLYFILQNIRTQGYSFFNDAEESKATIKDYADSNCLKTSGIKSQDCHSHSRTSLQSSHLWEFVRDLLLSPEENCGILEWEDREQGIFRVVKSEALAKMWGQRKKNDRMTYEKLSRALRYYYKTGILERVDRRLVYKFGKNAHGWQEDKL
As to conditions: protein: recombinant; tags: N-terminal GST; dsDNA, one strand shown. The essentials:
as §1

Assay [17] has as its target T12, ETV3 (Homo sapiens, UniProt P41162-2 1-143).
T12 sequence: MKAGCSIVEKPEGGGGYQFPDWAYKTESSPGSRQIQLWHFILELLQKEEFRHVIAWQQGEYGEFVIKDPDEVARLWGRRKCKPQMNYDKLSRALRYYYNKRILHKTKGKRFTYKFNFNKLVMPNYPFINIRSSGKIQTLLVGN
The settings on record: protein: recombinant; tags: N-terminal GST; dsDNA, one strand shown. The essentials: as §1

The target of assay [18] is ETV6 (Homo sapiens, UniProt P41212 1-452). As to conditions: protein: recombinant; tags: N-terminal GST; dsDNA, one strand shown. Put shortly: as §1
ETV6, sequence (P41212 whole entry): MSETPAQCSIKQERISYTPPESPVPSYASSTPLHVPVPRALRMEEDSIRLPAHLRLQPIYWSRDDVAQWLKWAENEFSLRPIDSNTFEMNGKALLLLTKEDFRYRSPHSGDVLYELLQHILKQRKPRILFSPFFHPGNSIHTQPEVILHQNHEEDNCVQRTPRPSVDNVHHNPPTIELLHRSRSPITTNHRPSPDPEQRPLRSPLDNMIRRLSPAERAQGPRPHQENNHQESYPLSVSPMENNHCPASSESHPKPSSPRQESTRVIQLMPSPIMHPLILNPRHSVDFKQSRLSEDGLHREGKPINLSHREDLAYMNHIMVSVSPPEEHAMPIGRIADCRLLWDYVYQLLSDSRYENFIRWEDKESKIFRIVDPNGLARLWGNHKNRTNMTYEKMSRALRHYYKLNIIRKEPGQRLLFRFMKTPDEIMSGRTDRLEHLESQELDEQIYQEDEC

ETV5, sequence (P41161 whole entry): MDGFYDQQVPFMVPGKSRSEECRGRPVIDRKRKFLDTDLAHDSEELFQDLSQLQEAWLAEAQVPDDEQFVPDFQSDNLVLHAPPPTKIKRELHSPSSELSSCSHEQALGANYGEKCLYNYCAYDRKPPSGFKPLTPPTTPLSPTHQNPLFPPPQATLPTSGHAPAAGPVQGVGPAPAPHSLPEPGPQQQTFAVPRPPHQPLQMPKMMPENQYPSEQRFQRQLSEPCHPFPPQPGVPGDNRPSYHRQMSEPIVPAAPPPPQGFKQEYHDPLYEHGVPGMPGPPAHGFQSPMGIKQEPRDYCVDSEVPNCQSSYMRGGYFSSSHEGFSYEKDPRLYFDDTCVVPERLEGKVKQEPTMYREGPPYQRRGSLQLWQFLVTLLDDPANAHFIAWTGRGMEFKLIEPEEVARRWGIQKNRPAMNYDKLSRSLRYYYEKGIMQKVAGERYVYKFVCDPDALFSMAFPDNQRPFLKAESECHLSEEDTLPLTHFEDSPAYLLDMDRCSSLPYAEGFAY
CRX, sequence (O43186 whole entry): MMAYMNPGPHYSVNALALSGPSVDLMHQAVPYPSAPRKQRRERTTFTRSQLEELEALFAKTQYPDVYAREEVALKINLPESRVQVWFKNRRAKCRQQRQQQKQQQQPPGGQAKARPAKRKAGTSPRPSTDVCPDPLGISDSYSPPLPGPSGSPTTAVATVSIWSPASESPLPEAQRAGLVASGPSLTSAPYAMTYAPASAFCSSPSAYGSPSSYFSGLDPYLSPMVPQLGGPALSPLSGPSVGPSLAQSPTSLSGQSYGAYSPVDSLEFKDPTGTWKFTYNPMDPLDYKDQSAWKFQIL
ETV1, sequence (P50549 whole entry): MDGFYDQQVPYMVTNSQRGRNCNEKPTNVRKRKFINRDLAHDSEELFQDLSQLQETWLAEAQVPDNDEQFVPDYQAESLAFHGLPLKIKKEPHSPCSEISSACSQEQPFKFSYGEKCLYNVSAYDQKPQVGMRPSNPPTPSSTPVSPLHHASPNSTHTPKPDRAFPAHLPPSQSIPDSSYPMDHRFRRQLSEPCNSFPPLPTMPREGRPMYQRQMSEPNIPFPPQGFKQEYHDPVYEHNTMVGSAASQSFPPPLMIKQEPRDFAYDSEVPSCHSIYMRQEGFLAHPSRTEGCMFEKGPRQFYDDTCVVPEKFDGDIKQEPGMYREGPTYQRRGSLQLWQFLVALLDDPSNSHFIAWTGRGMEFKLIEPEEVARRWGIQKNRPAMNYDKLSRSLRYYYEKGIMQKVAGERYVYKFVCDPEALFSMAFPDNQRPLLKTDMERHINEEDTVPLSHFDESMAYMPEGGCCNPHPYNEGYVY

With TCTGCT, the binding signal in assay [1] is 1.28 fold enrichment (6-mer frequency, TF over GST control); in [2], 1.29 fold enrichment (6-mer frequency, TF over GST control); in assay [3], 1.33 fold enrichment (6-mer frequency, TF over GST control); in assay [4] it was 1.43 fold enrichment (6-mer frequency, TF over GST control); in [5], 1.3 fold enrichment (6-mer frequency, TF over GST control); in assay [6], 1.57 fold enrichment (6-mer frequency, TF over GST control). For the same sequence, the binding signal in assay [7] was 1.53 fold enrichment (6-mer frequency, TF over GST control); in assay [8], 1.11 fold enrichment (6-mer frequency, TF over GST control); in assay [9], 1.33 fold enrichment (6-mer frequency, TF over GST control); in assay [10] it was 1.32 fold enrichment (6-mer frequency, TF over GST control); in [11], 1.52 fold enrichment (6-mer frequency, TF over GST control); in [12], 1.28 fold enrichment (6-mer frequency, TF over GST control). In addition, the binding signal in [13] is 1.29 fold enrichment (6-mer frequency, TF over GST control); in [14], 1.21 fold enrichment (6-mer frequency, TF over GST control); in assay [15], 1.14 fold enrichment (6-mer frequency, TF over GST control); in assay [16], 1.2 fold enrichment (6-mer frequency, TF over GST control); in assay [17], 1.32 fold enrichment (6-mer frequency, TF over GST control); in assay [18], 1.18 fold enrichment (6-mer frequency, TF over GST control).
